Compound activity: PubChem BioAssay, Broad Institute
aSyn 5UTR act = Activators working through SNCA 5'UTR binding (MLPCN); activity score, % (tested at 7.5 µM), hits read low; 300,000 compounds, 7.1% hits; alpha-synuclein 5'UTR reporter, activators screen; in the data active = activity score below about -60%
* marks the source's active call; other numbers are inactive results. Not all results are given here.

SMILES | aSyn 5UTR act
Cc1ccc(NC(=O)N/C=C/c2ccccc2)cc1 | -92*
O=C(NC1CCCCC1)C(c1cccnc1)N(C(=O)CCl)c1cccc(Cl)c1 (configuration not stated) | -81*
C(=N\NC1=Nc2cccc3cccc1c23)/c1ccccc1 | -256*
CCc1cc(C(=O)Cc2nc3ccccc3[nH]2)c(O)cc1O | -183*
CC1=CC(=C2N=C(c3ccccc3)OC2=O)C=C(C)O1 | -146*
CSc1ccccc1NC(=O)C(=O)c1c[nH]c2ccccc12 | -146*
O=C(CS(=O)(=O)c1ccccc1)c1ccc2c(c1)OCCO2 | -132*
O=C(Nc1ccc2c(c1)OCCO2)N1CCOCC1 | -80*
COCc1c(C(C)C)nc(C(C)C)c(/C=C/[C@@H](O)C[C@@H](O)CC(=O)O)c1-c1ccc(F)cc1 | 115
COc1ccc(C2C(C(=O)Nc3cccc(C)n3)CCC(=O)N2c2ccc(OC)cc2)cc1 (configuration not stated) | 73
CCOC(=O)c1ccc(-c2ccc(/C=C(\C#N)C(=O)NCC3CCCO3)o2)cc1 (configuration not stated) | -85*
Cc1ccc(NC(=O)C2=C(O)CCn3c2nc2ccccc23)cc1 | -131*
Cc1ccc(-c2nc(C#N)c(NCc3cccc4c3OCO4)o2)cc1 | -66*
C#CC[N+](C)(C)CCCCCCCCC | 65
CCN(CC)c1ccc(/C=N/NC(=S)NCc2ccc(OC)cc2)cc1 | -76*
O=C(N/N=C/c1c(O)ccc2ccccc12)c1[nH]ncc1Br | 106
COc1ccc(N2C(=O)c3ccccc3NC23CCCCC3)cc1 | -76*
COCC1CCN(C(=O)c2cc(COc3ccccc3SC)on2)C1 (configuration not stated) | -79*
COc1ccccc1C(=O)Nc1nc2cc3c(cc2s1)OCCO3 | -64*
COc1cccc(C=O)c1OCCCOc1cccc2cccnc12 | -129*
CCOc1ccc(N2Cc3ncccc3C2=O)cc1 | -103*
FC(F)(F)c1cc(-c2ccco2)nc(NCCc2ccccc2)n1 | -92*
O=C(Cn1cnc2ccccc2c1=O)Nc1ccc2c(c1)OCCO2 | -110*
COc1cccc(/C=N/NC(=O)c2ccc(-c3ccccc3)cc2)c1O | 76
C/C(=N\NC(=O)c1ccc2c(c1)OCO2)c1ccc(O)cc1 | -64*
SMILES | aSyn 5UTR act
Cc1ccc(C(=O)O/N=C/c2c(N3CCOCC3)n(C)c3ccccc23)cc1 | 77
N#Cc1c(N2CCCC2)nc(N)c2c(N)nc(N3CCCC3)cc12 | -173*
CC(C)(C)c1cc(CCC(=O)NNC(=S)NC(=O)c2ccccc2)cc(C(C)(C)C)c1O | 66
COc1ccc(NC(=O)c2[nH]c(C)c(C(C)=O)c2C)cc1 | -193*
c1ccc(CNc2ncnc3c2oc2ccccc23)nc1 | -171*
O=C(Cc1ccccc1[N+](=O)[O-])NCc1ccc2c(c1)OCO2 | -123*
CCSc1nnc(NC(=O)Nc2cccc(C)c2)s1 | -143*
Cc1ccc2c(c1)C(N1CCCC1=O)CC(c1ccco1)N2 (configuration not stated) | -171*
Cc1ccc(C(=O)/C=C\Nc2ccc(C)c(C)c2)cc1 | -195*
Cc1cccc(NC(=O)C2COc3ccccc3O2)n1 (configuration not stated) | -71*
CC(NC(=O)c1cc(COc2cccc(C(F)(F)F)c2)on1)c1nccs1 (configuration not stated) | -62*
COc1ccc(C(=O)N/N=C(/C)c2cccc(NC(=O)c3ccccc3F)c2)cc1 | -79*
Cc1cc2ccccn2c1C(=O)Nc1ccccc1 | -109*
Clc1ccccc1CONc1ncnc2nonc12 | -91*
Cc1cc(Cl)cc2sc(NC(=O)c3ccco3)nc12 | -123*
Cc1ccc(C(=O)CCC2CCCCC2=O)cc1 (configuration not stated) | -151*
C=CCN1N=C(/C=C/c2ccc(OC)cc2)CCC1=O | -84*
C/C(=N\NC(=O)c1c[nH]c2ccccc12)c1ccccn1 | 72
O=C(c1ccc(Cl)cc1)C(CN1CCCCC1)c1ccccc1 (configuration not stated) | -106*
C/C(=N\NC(=O)c1c(Br)cnn1C)c1ccc(NC(=O)c2ccc(F)cc2)cc1 | -108*
CC(CS(=O)(=O)c1ccccc1[N+](=O)[O-])N1CCOCC1 (configuration not stated) | -70*
CCOC(=O)CC(=O)CSc1nc2c(cc1C#N)CCCCC2 | -138*
COc1ccc(NC(=O)c2[nH]c(C)c(C(C)=O)c2C)cc1Cl | -77*
Nc1n[nH]c(N)c1N=Nc1cccc(C(F)(F)F)c1 | -65*
Cc1cc(C)nc(Nc2n[nH]c(-c3ccc(N)cc3)n2)n1 | -140*
SMILES | aSyn 5UTR act
Clc1ccccc1-c1nc(-c2ccccc2)n[nH]1 | -214*
COc1cc(C(=O)O/N=C(\N)Cc2ccc([N+](=O)[O-])cc2)cc(OC)c1OC | 81
CSc1ccc(-c2nnn(Cc3ccccn3)n2)cc1 | -146*
COc1ccc(C(=O)Nc2nnc(-c3ccccc3)s2)cc1 | -189*
Cc1cc(C)c(NC(=O)NC(=O)c2cccc(F)c2)c(C)n1 | -69*
Cn1c(NCc2ccco2)nc2ccccc21 | -102*
O=C(Nc1ccccc1[N+](=O)[O-])C1COc2ccccc2O1 (configuration not stated) | -221*
Oc1ccc(Br)cc1/C=N/N1CCCCC1 | -221*
CCCCOc1ccc(C(=S)N2CCC(C(N)=O)CC2)cc1 | -86*
O=[N+]([O-])c1cccc(-c2noc(-c3ccco3)n2)c1 | -96*
COc1cccc(NC(=S)Nc2cccnc2)c1 | -93*
CCCc1cc(C(=O)Nc2ccccc2C(=O)OC)no1 | -71*
CCc1ccc(NC(=S)N2CCCCCCC2)cc1 | -123*
C/C(=N\NC(=S)Nc1cccc(C)c1)c1ccco1 | -189*
CN(C)/C=C/C(=O)/C=C/c1ccc(Cl)cc1Cl | -150*
O=c1c2oc3nc4c(cc3c2ncn1CCCc1ccccc1)CCCC4 | -105*
O=[N+]([O-])c1ccc(C2=NN(c3ccccc3)C(c3ccco3)C2)cc1 (configuration not stated) | -75*
COc1cccc(C2=N/C(=C\N(C)C)C(=O)O2)c1 | -133*
CN(C)c1ccc(/C=C/c2cccc[n+]2[O-])cc1 | -101*
CCCNc1c(F)c(F)c2c(C)c3ccccc3nc2c1F | -80*
O=C(Nc1ccc2c3c(cccc13)CC2)c1ccco1 | -65*
COc1ccc(NC(=S)Nc2cc(C)[nH]n2)cc1Cl | -125*
Cc1csc(NC(=O)CSc2nnc(-c3ccoc3C)o2)n1 | -111*
COc1ccc(-c2cn3c(C)c(C(=O)Nc4cccc(C)n4)sc3n2)cc1 | -97*
C=CCn1c(=NC(=O)c2ccco2)sc2cc(C(=O)OC)ccc21 | -77*
COC(=O)c1ccc(Nc2nc(C)cc(C)n2)cc1 | -83*
Cc1ccnc(NC(=O)c2ccc(Cl)c(S(=O)(=O)N3CCCC3)c2)c1 | -132*
CC(=O)N(/N=C1\Sc2ccccc2C1=O)c1cccc(C)c1 | -127*
O=C(Nc1ccc2c(c1)OCO2)N1CCN(S(=O)(=O)c2ccc(Cl)cc2)CC1 | -68*
